This passage reports Potency and outcome results from PubChem BioAssay (Tox21).

Assay [1] is described as follows: Nuclear factor erythroid 2-related factor 2/antioxidant responsive element (Nrf2/ARE) small molecule agonists: qHTS cell viability counter screen in human keratinocytes (AID 1919968; active means well fitted curve in the direction sought with a large enough effect in the repeat runs; an effect the other way counts as inactive or inconclusive; further: nearly all actives have a fitted effect of over 55% in size; further: potency means the concentration at half of the fitted maximal effect). In short, it runs like this: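 Seed 1,500 KeratinoSens cells per well, then incubate 5 h at 37 C/5% CO2. Add compounds in DMSO and incubate 23 h. Add CellTiter-Fluor, wait 1 h and read fluorescence.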

A short description of assay [2]: Nuclear factor erythroid 2-related factor 2/antioxidant responsive element (Nrf2/ARE) small molecule agonists: luciferase reporter gene qHTS assay in human keratinocytes (AID 1919969; further: nearly all actives have a fitted effect of over 35% in size). (In general: A reporter such as luciferase makes a cellular process visible.)
Assay [3] has as its target Gonadotropin-releasing hormone receptor (Homo sapiens) (UniProt P30968). In words: Human gonadotropin-releasing hormone receptor (GnRHR) small molecule agonists, calcium flux assay in GnRHR-HEK293 cells (AID 1920063). Further: nearly all actives have a fitted effect of over 35% in size. The method in brief: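 Cells: HEK293 stably expressing human GnRHR. Steps: overnight (18 h) culture, 1 h calcium dye loading at 37 C, compound addition, kinetic fluorescence read at 480/540 nm. Each compound tested at 15 concentrations in triplicate.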
In general terms: A change in cytosolic calcium serves as a functional read-out for many receptors and channels.

The target of assay [4] is KiSS-1 receptor (Homo sapiens) (UniProt Q969F8). In words: Human kisspeptin (KISS1R) small molecule agonists, calcium flux assay in KISS1R-HEK293 cells (AID 1920064; active means well fitted curve in the direction sought with a large enough effect in the repeat runs; an effect the other way counts as inactive or inconclusive). In short, it runs like this:
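Cells plated and incubated 18 h; dye added, 1 h at 37 C; compounds in DMSO pinned in; signal read at 480/540 nm every second for 3 min. Each compound tested at 15 concentrations in triplicate.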

The nature of assay [5]: p53 small molecule agonists, cell-based qHTS assay with human liver microsomes (AID 1963577).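 Further: p53 response element beta-lactamase reporter cells with liver microsomes plus NADPH.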 The method in brief:
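With metabolic activation: human liver microsomes (0.5 mg/mL final) plus NADPH (0.5 mg/mL final) added alongside compounds to p53RE-bla cells; 16 h 37 C exposure; beta-lactamase read by LiveBLAzer fluorescence.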
(In general: qHTS replaces the single test concentration by a dilution series.)

A short description of assay [6]: p53 small molecule agonists, cell-based qHTS assay with rat liver microsomes (AID 1963578). The method in brief: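 Metabolic activation by rat liver microsomes and NADPH, each 0.5 mg/mL final, added right after compounds to p53RE-bla reporter cells (4,000/well, plated 5 h earlier). 16 h at 37 C, then LiveBLAzer substrate for 2 h at room temperature in the dark; fluorescence read-out.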

The nature of assay [7]: p53 small molecule agonists, cell-based qHTS assay with human liver microsomes: qHTS cell viability counter screen (AID 1963579). Further: nearly all actives have a fitted effect of over 45% in size. In short, it runs like this:
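Metabolic activation used human liver microsomes and NADPH, both 0.5 mg/mL final, over 16 hours at 37 C on p53RE-bla cells (4,000/well). Cytotoxicity measured by CellTiter-Glo luminescence, 30 min at room temperature.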

A short description of assay [8]: p53 small molecule agonists, cell-based qHTS assay with rat liver microsomes: qHTS cell viability counter screen (AID 1963580). Further: nearly all actives have a fitted effect of over 45% in size. In short, it runs like this:
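Intracellular ATP, by CellTiter-Glo luminescence, defines viability. HCT-116 p53RE-bla cells, 4,000 per well, were compound-treated in the presence of rat liver microsomes and NADPH for 16 h at 37 C.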

Assay [9] is described as follows: p53 small molecule agonists, cell-based qHTS assay: qHTS cell viability counter screen (AID 1963581). Further: nearly all actives have a fitted effect of over 45% in size. The method in brief: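 Cells: HCT-116 with p53 response element-driven beta-lactamase. Treatment: 16 h, 37 C, compounds in DMSO. Read: CellTiter-Glo luminescence after 30 min RT.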
Assay [10] is described as follows: p53 small molecule agonists, cell-based qHTS assay (AID 1963582; active means well fitted activation curve with a large enough effect in the signal ratio in the repeat runs, not every such curve was filed as active; the % refers to the signal ratio). In short, it runs like this:
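Quantitative HTS in p53RE-bla cells: after a 5 h settling period, compounds delivered in DMSO were left on cells for 16 h at 37 C, and reporter induction was measured as fluorescence following 2 h substrate loading.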

Assay [11] can be described thus: cAMP Responsive Elements (CRE) small molecule agonists, cell-based qHTS assay (AID 1963590). The method in brief: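 Agonist mode qHTS in CRE-bla HEK 293T cells: compounds dosed from DMSO for 3 h at 37 C/5% CO2, followed by LiveBLAzer B/G FRET substrate for 2 h at room temperature.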
The nature of assay [12]: cAMP Responsive Elements (CRE) small molecule antagonists, cell-based qHTS assay (AID 1963591; active means well fitted inhibition curve with a large enough effect in the signal ratio in the repeat runs, not every such curve was filed as active; the % refers to the signal ratio). The method in brief:
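Antagonist mode: test compounds are co-incubated with the adenylyl cyclase activator NKH477 (0.25 uM final) on CRE-bla HEK293T cells for 3 h at 37 °C, followed by LiveBLAzer substrate loading.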

Assay [13] addresses Beta-2 adrenergic receptor (Homo sapiens) (UniProt P07550). In words: Adrenergic beta2 receptor (ADRB2) small molecule antagonists, cell-based qHTS assay (AID 1963592). Further: series mostly up to about 92 µM; nearly all actives have a fitted effect of over 50% in size. In short, it runs like this:
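Cells (CHO, stable ADRB2 overexpression) incubated 18-20hr at 37C; compounds added from DMSO; agonist mix (1nM isoproterenol, 100uM IBMX, 25uM Ro-20-1724) added; 0.5hr RT; d2-cAMP and anti-cAMP-cryptate added; 1hr RT; 665/615 nm read.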

For assay [14], the target named is D(2) dopamine receptor (Homo sapiens) (UniProt P14416). As to the kind of experiment: Dopamine D2 receptor (DRD2) small molecule agonists, cell-based qHTS assay (AID 1963594). Further: nearly all actives have a fitted effect of over 35% in size. The method in brief:
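cAMP accumulation in DRD2-HEK293 cells measured by HTRF after 1 h detection; compounds added 10 min before NKH477 (200nM […]) forskolin-analogue stimulation, 30 min at room temperature, with Ro20-1724 present at 0.1 mM final.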

For assay [15] the target is unchanged. As to the kind of experiment: Dopamine D2 receptor (DRD2) small molecule antagonists, cell-based qHTS assay (AID 1963595; active means well fitted inhibition curve with a large enough effect in the signal ratio in the repeat runs, with a control signal flat; the % refers to the signal ratio). The method in brief: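 DRD2-HEK293; 0.1 mM Ro20-1724; cpd 10 min RT; NKH477 200 nM + quinpirole 12 nM, 30 min RT; HTRF cAMP (cAMP-d2/anti-cAMP cryptate), 665/620 nm ratio after 1 h.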
Assay [16] deals with 5-hydroxytryptamine receptor 2A (Homo sapiens) (UniProt P28223). In words: 5-hydroxytryptamine receptor 2A (HTR2A) small molecule agonists, cell-based qHTS assay (AID 1963587). Further: nearly all actives have a fitted effect of over 30% in size. The method in brief: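 Kinetic calcium-flux fluorescence (2 min, 1 sec intervals) after compound addition in agonist mode. HTR2A-CHO cells were cultured 18 h, then dye-loaded 1 h at 37 C.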
In assay [17] the target is Muscarinic acetylcholine receptor M1 (Homo sapiens) (UniProt P11229). In words: Cholinergic receptor muscarinic 1 (CHRM1) small molecule antagonists, cell-based qHTS assay (AID 1963588). Further: nearly all actives have a fitted effect of over 40% in size. In short, it runs like this: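 CHRM1-CHO calcium-flux assay, antagonist mode. Cells were seeded 18 h, dye-loaded 1 h at 37 C and given compound for 5 min at RT, then acetylcholine was added at 50nM. FDSS fluorescence was read 3 min; 15 concentrations, three runs.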

Assay [18] shares this target. As to the kind of experiment: Cholinergic receptor muscarinic 1 (CHRM1) small molecule agonists, cell-based qHTS assay (AID 1963589). Further: nearly all actives have a fitted effect of over 35% in size. The method in brief:
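Agonist-mode qHTS in CHO cells stably carrying human muscarinic M1. Intracellular calcium is tracked by fluorescence every second after compound transfer; each compound runs at 15 concentrations in three independent runs.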

Assay [19] addresses 5-hydroxytryptamine receptor 2A (Homo sapiens) (UniProt P28223). In words: 5-hydroxytryptamine receptor 2A (HTR2A) small molecule antagonists, cell-based qHTS assay (AID 1963586). Further: nearly all actives have a fitted effect of over 45% in size. The method in brief: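 Antagonist-mode intracellular calcium assay: DOI (4 nM) added after 5 min compound pre-incubation at room temperature to dye-loaded HTR2A-CHO cells. Fluorescence followed for 3 min, sampled every second.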

Each structure is given as a SMILES string. A number with no mark means an inactive call. Results filed as inconclusive are left out. Activity calls are given as the source filed them. Unless noted, the call rests on the fitted dose curve.

KiSS-1 receptor (Homo sapiens), sequence (Q969F8 whole entry, looked up): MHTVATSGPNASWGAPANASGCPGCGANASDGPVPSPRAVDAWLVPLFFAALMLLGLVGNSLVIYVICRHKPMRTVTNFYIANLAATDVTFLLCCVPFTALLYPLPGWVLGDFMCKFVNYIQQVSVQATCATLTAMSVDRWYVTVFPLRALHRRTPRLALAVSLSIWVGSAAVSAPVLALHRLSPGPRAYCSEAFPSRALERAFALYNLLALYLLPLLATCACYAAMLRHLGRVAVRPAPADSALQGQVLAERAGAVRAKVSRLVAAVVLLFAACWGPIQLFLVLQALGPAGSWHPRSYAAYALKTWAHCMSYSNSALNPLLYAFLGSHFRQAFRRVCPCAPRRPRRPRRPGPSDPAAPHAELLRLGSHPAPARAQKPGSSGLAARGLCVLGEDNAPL
Muscarinic acetylcholine receptor M1 (Homo sapiens), sequence (P11229 whole entry, looked up): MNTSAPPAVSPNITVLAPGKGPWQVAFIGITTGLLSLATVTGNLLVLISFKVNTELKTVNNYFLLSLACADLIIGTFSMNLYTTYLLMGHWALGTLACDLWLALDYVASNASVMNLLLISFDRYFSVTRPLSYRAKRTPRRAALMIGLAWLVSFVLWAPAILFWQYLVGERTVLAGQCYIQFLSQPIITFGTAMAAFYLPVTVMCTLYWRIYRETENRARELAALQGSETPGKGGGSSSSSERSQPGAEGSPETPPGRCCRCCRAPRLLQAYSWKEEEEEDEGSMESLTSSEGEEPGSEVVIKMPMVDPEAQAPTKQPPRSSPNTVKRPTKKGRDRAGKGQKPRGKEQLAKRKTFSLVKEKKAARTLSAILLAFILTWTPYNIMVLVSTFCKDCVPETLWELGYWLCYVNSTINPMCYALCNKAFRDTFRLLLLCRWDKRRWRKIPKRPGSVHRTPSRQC
5-hydroxytryptamine receptor 2A (Homo sapiens), sequence (P28223 whole entry, looked up): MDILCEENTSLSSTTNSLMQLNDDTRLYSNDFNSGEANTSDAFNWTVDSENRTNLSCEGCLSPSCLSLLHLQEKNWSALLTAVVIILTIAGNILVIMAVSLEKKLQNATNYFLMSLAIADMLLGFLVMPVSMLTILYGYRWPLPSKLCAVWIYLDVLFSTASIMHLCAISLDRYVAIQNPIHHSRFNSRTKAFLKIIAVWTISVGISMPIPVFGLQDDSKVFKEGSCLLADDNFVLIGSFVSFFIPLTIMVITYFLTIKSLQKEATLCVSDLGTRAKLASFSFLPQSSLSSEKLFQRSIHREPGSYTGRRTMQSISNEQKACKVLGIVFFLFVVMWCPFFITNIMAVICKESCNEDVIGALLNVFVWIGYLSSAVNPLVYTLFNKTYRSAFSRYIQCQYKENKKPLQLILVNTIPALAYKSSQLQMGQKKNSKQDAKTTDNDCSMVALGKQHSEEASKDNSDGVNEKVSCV
D(2) dopamine receptor (Homo sapiens), sequence (P14416 whole entry, looked up): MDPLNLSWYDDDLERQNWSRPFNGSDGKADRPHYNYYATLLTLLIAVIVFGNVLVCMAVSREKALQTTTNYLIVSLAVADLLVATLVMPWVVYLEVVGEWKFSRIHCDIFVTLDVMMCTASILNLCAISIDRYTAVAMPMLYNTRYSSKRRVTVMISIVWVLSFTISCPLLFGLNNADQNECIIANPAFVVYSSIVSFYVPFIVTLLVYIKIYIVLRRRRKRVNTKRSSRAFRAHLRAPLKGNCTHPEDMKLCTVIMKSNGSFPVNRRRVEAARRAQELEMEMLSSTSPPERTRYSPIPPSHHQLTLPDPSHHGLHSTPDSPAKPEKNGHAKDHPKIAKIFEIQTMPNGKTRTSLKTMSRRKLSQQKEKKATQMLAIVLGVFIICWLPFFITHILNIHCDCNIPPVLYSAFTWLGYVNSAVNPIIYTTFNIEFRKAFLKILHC
Gonadotropin-releasing hormone receptor (Homo sapiens), sequence (P30968 whole entry, looked up): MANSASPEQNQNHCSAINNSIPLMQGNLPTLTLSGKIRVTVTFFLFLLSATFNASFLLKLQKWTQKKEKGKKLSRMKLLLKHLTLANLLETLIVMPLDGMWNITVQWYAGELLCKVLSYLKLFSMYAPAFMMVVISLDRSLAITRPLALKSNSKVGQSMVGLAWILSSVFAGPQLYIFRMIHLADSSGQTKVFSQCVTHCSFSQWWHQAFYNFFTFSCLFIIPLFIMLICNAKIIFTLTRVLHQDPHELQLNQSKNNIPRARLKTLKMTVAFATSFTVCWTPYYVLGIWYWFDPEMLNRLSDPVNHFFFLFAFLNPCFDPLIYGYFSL
Beta-2 adrenergic receptor (Homo sapiens), sequence (P07550 whole entry, looked up): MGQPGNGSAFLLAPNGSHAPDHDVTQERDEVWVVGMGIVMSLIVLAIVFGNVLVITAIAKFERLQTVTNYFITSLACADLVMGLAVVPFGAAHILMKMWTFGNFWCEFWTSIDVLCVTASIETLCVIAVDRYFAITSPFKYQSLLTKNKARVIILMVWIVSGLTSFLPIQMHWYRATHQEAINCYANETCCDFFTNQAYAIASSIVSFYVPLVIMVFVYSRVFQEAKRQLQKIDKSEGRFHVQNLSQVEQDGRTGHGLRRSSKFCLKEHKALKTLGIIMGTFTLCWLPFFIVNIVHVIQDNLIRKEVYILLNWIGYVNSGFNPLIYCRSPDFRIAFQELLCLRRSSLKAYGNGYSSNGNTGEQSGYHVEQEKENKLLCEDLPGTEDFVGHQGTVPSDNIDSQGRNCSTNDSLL

As for `CC(C)NNC(=O)c1ccncc1`, the Potency entry in assay [1], in assay [2], in assay [3], in [5], in assay [6] and in [7] was “inactive” each time. The Potency entry in assay [8], in assay [9], in [10], in assay [11], in [12] and in assay [13] was “inactive” throughout. Moreover, the Potency result in assay [14] and in [15] was “inactive” in each case. For the same molecule, the outcome in [4] was inactive.
As to `FC(F)OC(Cl)C(F)(F)F` (stereo not given), the Potency entry in assay [1], in assay [2], in assay [3], in assay [5], in assay [6] and in assay [7] was “inactive” each time. Moreover, the Potency entry in [8], in assay [9], in assay [10], in assay [16], in [17] and in assay [18] was “inactive” in each case. Further, the Potency entry in [11], in [12], in [13], in assay [14] and in [15] was “inactive” in each case. Moreover, in [4], the result was inactive.
Take `CCN1CCN(c2cc3c(cc2F)c(=O)c(C(=O)O)cn3C2CC2)CC1`: the Potency entry in assay [1], in assay [2], in assay [3], in [5], in [6] and in [7] was “inactive” each time. For the same molecule, the Potency result in [8], in assay [9], in assay [10], in [14] and in assay [15] was “inactive” each time. Further, the result in assay [4] was inactive.
As for `Nc1cccc2c(=O)[nH][nH]c(=O)c12`, the Potency entry in [1], in [2], in assay [3], in assay [5], in [6] and in assay [7] was “inactive” throughout. Moreover, the Potency result in assay [8], in assay [9], in [10], in [16], in assay [17] and in assay [18] was “inactive” throughout. Besides, the Potency entry in assay [12], in [13], in assay [14] and in assay [15] was “inactive” in each case. In assay [4], the result was inactive.
As for `FC(F)(F)C(F)(F)C(F)(F)C(F)(F)CCI`, the Potency result in assay [1], in assay [2], in assay [3], in assay [5], in assay [6] and in [7] was “inactive” in each case. For the same molecule, the Potency entry in assay [8], in [10], in [16], in assay [17], in [18] and in assay [11] was “inactive” throughout. In addition, the Potency entry in assay [12], in [13], in assay [14] and in [15] was “inactive” throughout. In [4], the result was inactive.
`CCCN(CCC)C(=O)C(CCC(=O)OCCCN1CCN(CCOC(=O)Cc2c(C)n(C(=O)c3ccc(Cl)cc3)c3ccc(OC)cc23)CC1)NC(=O)c1ccccc1` (stereo not given): the Potency result in [1], in assay [2], in [3], in assay [5], in assay [6] and in assay [7] was “inactive” in each case. Further, the Potency result in assay [8], in assay [9], in assay [16], in assay [18], in assay [13] and in assay [14] was “inactive” throughout. Further, the result in assay [4] was inactive.
In the case of `Nc1c(N=Nc2ccc(-c3ccc(N=Nc4cc(S(=O)(=O)O)c5ccccc5c4N)cc3)cc2)cc(S(=O)(=O)O)c2ccccc12`, in assay [1], the Potency is 30.6 µM (active). Further, the Potency result in [2], in assay [3], in [5], in assay [6], in assay [7] and in assay [8] was “inactive” each time. Moreover, the Potency entry in assay [19], in assay [17], in assay [18], in assay [11] and in assay [12] was “inactive” throughout. Besides, the result in [4] was inactive.
As to `Cc1cc(C(C)(C)C)cc(C)c1CC1=NCCN1`, the Potency result in assay [1], in assay [2], in assay [3], in assay [5], in assay [6] and in assay [7] was “inactive” in each case. Also, the Potency result in assay [8], in [9], in [10], in assay [18], in assay [11] and in [12] was “inactive” each time. The Potency entry in [13] and in [14] was “inactive” in each case. In assay [4], the outcome was inactive.
